Source: PubChem BioAssay
Unmarked numbers belong to inactive results. How the calls were made is not given here.

Molecular target: Pantothenate synthetase (Mycobacterium tuberculosis (strain ATCC 25618 / H37Rv)) (UniProt P9WIL5)
Experiment: Recombinant Mtb pantothenate synthetase (PanC) inhibitors, coupled enzyme, confirmatory (AID 375);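 further: 0% = full reaction with vehicle and 100% = no enzyme background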
Conditions: coupled enzyme assay; at 10 µM, stronger effect = higher value

Sequence of Pantothenate synthetase (Mycobacterium tuberculosis (strain ATCC 25618 / H37Rv)) (P9WIL5 whole entry, looked up): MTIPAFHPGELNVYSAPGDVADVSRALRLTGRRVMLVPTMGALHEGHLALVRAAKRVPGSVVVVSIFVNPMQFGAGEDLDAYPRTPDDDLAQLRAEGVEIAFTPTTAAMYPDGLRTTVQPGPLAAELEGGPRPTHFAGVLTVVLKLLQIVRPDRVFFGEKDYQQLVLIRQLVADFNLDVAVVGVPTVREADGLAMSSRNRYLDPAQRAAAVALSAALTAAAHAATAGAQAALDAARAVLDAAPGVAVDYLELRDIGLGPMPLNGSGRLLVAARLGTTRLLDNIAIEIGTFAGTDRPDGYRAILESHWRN

SMILES	inhibition [%]
O=C(NC1CCCCC1)N(Cc1ccccc1)Cc1ccco1	1
O=C(O)CC1=C(O)C(=O)N(c2ccccc2)C1c1ccccc1 (configuration not stated)	0
CCOC(=O)N1CCN(C(=O)C2CC(=O)N(Cc3ccc(OC)cc3)C2)CC1 (configuration not stated)	3
O=C(c1cc(S(=O)(=O)N2CCOCC2)ccc1F)N1CCCc2ccccc21	1
CCN(C#N)c1nc(NC(C)C)nc(NC(C)C)n1	5
COc1ccc(CCN2C(=O)CCC2(C)C(=O)NCc2cccnc2)cc1OC (configuration not stated)	0
COc1ccc(C(=O)N(CCCO)Cc2cc3c(C)ccc(C)c3[nH]c2=O)cc1OC	0
Cn1cc(C(=O)NC2CCCCCCC2)c(=O)c2cc(S(=O)(=O)N3CCCC3)ccc21	0
Cn1c(SCC(N)=O)nnc1C1CCN(S(=O)(=O)c2ccccc2C(F)(F)F)CC1	0
COc1ccc(NC(=O)CSc2nnc(-c3ccccc3)n2N)cc1	0
Cn1c(=O)c2c(nc(SCC(=O)N3CCCc4ccccc43)n2C)n(C)c1=O	1
CN(C)S(=O)(=O)N1CCN(C(=O)N(c2ccccc2)c2ccccc2)CC1	0
CC(C)=CCCC(C)N(C=O)C(C)CCC=C(C)C (configuration not stated)	3
Cc1cccc(-c2noc(CCC(=O)Nc3ccccc3)n2)c1	5
Cc1cc(C(=O)CSc2nc3ccccc3[nH]2)c(C)n1C	12
COC(=O)C(C)NC(=O)C12CC3CC(CC(C3)C1)C2 (configuration not stated)	0
COc1ccc(CNC(=O)c2cnc3n(c2=O)CCS3)cc1	0
COCCn1nnnc1CN(CCCN1CCOCC1)Cc1cc2c(C)ccc(C)c2[nH]c1=O	0
c1ccc2[nH]c(CSc3nnc(-c4ccncc4)o3)nc2c1	4
O=C(O)c1ccc2noc(-c3ccccc3)c2c1	0
C#CCN1C(=O)C(O)(CC(=O)c2cccc(OC)c2)c2ccccc21 (configuration not stated)	0
COc1ccc(C2=CC(=O)OC3(CCCCC3)O2)cc1	0
CC(=O)Nc1ccc(NC(=O)c2ccccc2N(C)S(C)(=O)=O)cc1	2
O=C(/C=C/c1ccccc1)c1ccccc1	0
COc1ccc(C(=O)NCCC(C)C)cc1S(=O)(=O)N1CCOCC1	9
COc1ccc(S(=O)(=O)N2CN(Cc3ccco3)c3nc4ccccc4nc32)cc1	0

SMILES	inhibition [%]
COc1ccc(OC)c(C2=Nn3c(nnc3C3CCCCC3)SC2)c1	0
CCOC(=O)c1ccccc1NC(=O)N1CCn2c(C)ccc2C1CC (configuration not stated)	2
O=C(CSc1nnc(Cn2c(=O)sc3ccccc32)n1-c1ccccc1)Nc1nccs1	1
Cc1cc(=O)oc2c1ccc1oc(/C(=N/O)c3ccccc3)c(C)c12	0
CC1(C)CC(=O)C(C(=O)CCCCC(=O)C2C(=O)CC(C)(C)CC2=O)C(=O)C1	0
Cc1ccc(-n2cnnn2)c2cccnc12	5
COc1ccc(C2=NO[C@@H]3C(=O)N(c4cccc(C)c4C)C(=O)[C@H]23)cc1OC	1
CCS(=O)(=O)Nc1ccc(C(=O)CC2(O)C(=O)Nc3ccccc32)cc1 (configuration not stated)	14
CCN(CC)C(=O)c1ccc(O)c(OC)c1	0
NC(=O)N1c2ccccc2C=Cc2ccccc21	0
COc1ccc(-c2noc(COc3ccc4ccccc4c3Br)n2)cc1OC	6
COc1ccc(CCNc2nc(N3CCOCC3)nc(N3CCOCC3)n2)cc1OC	0
CCCc1c(OCCCCc2nn[nH]n2)ccc(C(C)=O)c1O	0
COc1ccc(OC)c(C(=O)CSc2nnc(-c3ccc(OC)c(OC)c3)o2)c1	11
Cc1ccc(-c2nnc(N3CCN(C(=O)CN4C(=O)c5ccccc5C4=O)CC3)c3ccccc23)cc1	0
CC(c1ccco1)N(Cc1ccco1)C(=O)Nc1ccccc1 (configuration not stated)	0
Cc1ccc(Br)cc1S(=O)(=O)N1CCN(c2ccccc2)CC1	0
O=C(COC(=O)Cc1cccc(C(F)(F)F)c1)NCC1CCCO1 (configuration not stated)	3
O=C(OC1CCc2ccccc2C1=O)c1ccccc1O (configuration not stated)	0
Cc1oc2c(c1C(=O)NCc1ccccc1)CCCC2	0
CCOc1cc(NC(=O)c2ccco2)c(OCC)cc1NC(=O)Cc1cccc(OC)c1	8
CC(=O)C1=C(N2CCCCC2)CCC1=O	0
C=CCn1c(=O)/c(=C/c2ccc(O)cc2)s/c1=C(/C#N)c1nnc2n1CCCCC2	0
CCOC(=O)N1CCN(c2ncnc3c2[nH]c2ccc(OC)cc23)CC1	0
Cc1ccc(S(=O)(=O)N2CCOCC2)cc1C(=O)OCC(=O)N1CCc2ccccc2C1	0
O=c1c2cc(Cl)ccc2[nH]c(=S)n1Cc1ccco1	8

SMILES	inhibition [%]
Cc1cc(C(=O)Nc2cccc(O)c2)c(C)o1	20
Cc1ccc(C)c(-c2nc3ccc(N)cc3[nH]2)c1	0
COc1ccc(-n2c(SCC(=O)c3c(N)n(C)c(=O)n(C)c3=O)nc3ccccc32)cc1	0
CC(=O)NCCc1nc2ccccc2[nH]1	0
O=C(C1CC2CCC1C2)N1CCN(Cc2ccc3c(c2)OCO3)CC1 (configuration not stated)	8
CCOc1cc(CN2CCN(C(=O)c3ccco3)CC2)ccc1OC	9
CCCCc1nc(NCCN2CCOCC2)c(C#N)c2c1COC(C)(C)C2	0
CCCn1c(NCc2ccc3c(c2)OCO3)nc2ccccc21	0
CC1=Nn2c(nnc2-c2ccccc2)SC1	0
CCCc1cc(=O)[nH]c(/N=C(\N)Nc2ccccc2)n1	6
CN(Cc1cnn(C)c1)C(=O)c1cc2ccccc2oc1=O	3
CC(C)[C@H](NC(=O)OC(C)(C)C)c1nnc(S(=O)(=O)Cc2c(F)cccc2Cl)o1	0
COc1cc(C)c(-c2cc(C(=O)O)c(C)o2)cc1C(C)C	0
COCCCN(Cc1ccccn1)S(=O)(=O)Cc1ccccc1	0
CC(=O)c1c(C)[nH]c(C(=O)NCc2cccs2)c1C	0
O=C(Cc1ccsc1-c1ccccc1)NO	0
Cc1csc2nc(CSc3nc4ccccc4o3)c(Br)n12	0
O=C(O)c1ccc(COc2ccc(Cl)cc2)o1	0
CCOc1ccc2cc(C#N)c(SCC(=O)N3CCC(C)CC3)nc2c1	10
O=C(O)Cc1ccc(-c2ccccc2)cc1	0
O=C(c1ccco1)N(Cc1cc2ccccc2[nH]c1=O)C1CCCCC1	0
COC(=O)c1cn(NC(=O)c2cccnc2)c(=O)c2ccccc12	0
CCn1c(=O)c(=O)[nH]c2cc(C(=O)N3CCN(c4ccccc4F)CC3)ccc21	4
COc1ccc(-c2cc(C(F)(F)F)n3nc(C(=O)N4CCOCC4)nc3n2)cc1	8
CCn1c(SCC(=O)Nc2cc(C)on2)nc2sc3c(c2c1=O)CCCC3	0
COC(=O)CN1C(=O)C(O)(CC(=O)c2ccc(Cl)cc2)c2ccccc21 (configuration not stated)	0

SMILES	inhibition [%]
CCCCc1c(O)nc(SCC(=O)c2ccccc2)[nH]c1=O	0
CCCn1cnc2c(c1=O)c1nc3ccccc3nc1n2Cc1ccccc1OC	0
COc1cccc(Oc2ccc(N)cn2)c1	0
O=C(O)CCCNS(=O)(=O)c1ccc(NCc2ccccc2)c(C(=O)O)c1	0
COc1cccc(-n2c(C)nc3c(cnn3-c3ccc(Cl)cc3)c2=O)c1	4
CS(=O)(=O)N1CCc2cc(C(=O)N3CCCCC3)ccc21	2
Cc1nnc2ccc(N3CCN(c4cccc(C(F)(F)F)c4)CC3)nn12	0
O=C(CS(=O)(=O)Cc1ccccc1)N1CCc2ccccc2C1	1
O=C(O)CCc1ccc(-c2cccs2)n1NC(=O)c1ccco1	0
CC1(C)COCN1S(=O)(=O)c1ccc(C(=O)Nc2nnc(-c3ccc(Cl)s3)o2)cc1	4
CCCCOc1ccc(N(CC(=O)NC2CCCC2)C(=O)CCC(=O)Nc2ccccn2)cc1	0
COc1ccccc1C1CC(c2ccc(C)cc2)Nc2ncnn21 (configuration not stated)	3
O=C(c1ccco1)N1CCN(C(=O)C2CCN(S(=O)(=O)c3cccc4nsnc34)CC2)CC1	10
COc1ccc(C(NC(C)=O)c2ccc3cccnc3c2O)c(OC)c1 (configuration not stated)	0
COC(=O)c1ccc(Oc2nc(NC(C)C)nc(N(C)C)n2)cc1	1
COc1ccc(C)cc1NC(=O)CCN1CCCC1	0
COC(=O)c1sc(NC(=O)COc2ccccc2OC)nc1C	0
CCNc1nc(N2CCCCC2)nc(-n2nnc(C(=O)OCC)c2C)n1	2
CCOC(=O)COc1ccc(S(=O)(=O)N2CCc3ccccc3C2)cc1	0
Cc1n[nH]c(C)c1S(=O)(=O)N1CCN(c2ccccn2)CC1	2
CCOc1ccccc1NC(=O)N1CCCC1C(=O)Nc1nnc(CC)s1 (configuration not stated)	0
COc1ccccc1S(=O)(=O)Cc1ccc(C(=O)N2CCOCC2)o1	0
N#Cc1nc(-c2cccs2)oc1NCCc1ccccc1	0
CN(C)CCCN1C(=O)c2oc3ccccc3c(=O)c2C1c1cccs1 (configuration not stated)	0
